Source: PubChem BioAssay (NCATS)
“And” between values parts separate entries of the source, which are not always exact repeats. Equal entries are not always repeated. Results filed as inconclusive are left out. The source made the active and inactive calls. Calls come from the whole dose curve; as a rule, active = well fitted inhibition curve with a large enough effect; inconclusive = small, poorly fitted or top-dose-only effect; inactive = flat fitted curve, though single readings scatter.

Legend:
KB-3-1 = experiment: Cytotoxic Profiling of Annotated Libraries Using Quantitative High-Throughput Screening (AID 1296008); settings: Five cell lines viability, CellTiter-Glo ATP luminescence, 48-72 h; max response: hits give low values; for max response: % is set by controls: 0 for no effect and ±100 for the full control effect
Method in brief: (§1)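 Compounds were pin-transferred onto cells and incubated 48 or 72 hr at 37 degree Celsius, 95% humidity. CellTiter-Glo was added, plates sat 10 min at room temperature, then ATP-coupled luminescence was imaged as the viability read-out.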

NIH3T3 [1] = experiment: as above; settings: Five cell lines viability, CellTiter-Glo ATP luminescence, 48-72 h; max response: hits give low values
Method in brief: as §1

CRL-7250 = normal cell line; experiment: qHTS assay to identify novel small-molecules to repurpose for Merkel cell carcinoma treatment (AID 1296009); settings: MCC and control cell lines, CellTiter-Glo viability, 72 h; at 44.8 µM (top of the series) unless noted
Method in brief: (§2)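 Cells exposed to NPC (8-point) and MIPE (11-point) compound dilutions for 72 hr at 37 degree celsius; viability read by CellTiter-Glo luminescence, normalized to no-cell and DMSO in-plate controls.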

HACAT = experiment: as above; settings: MCC and control cell lines, CellTiter-Glo viability, 72 h; at 44.8 µM (top of the series) unless noted
Method in brief: as §2

HEK293T = experiment: as above; settings: MCC and control cell lines, CellTiter-Glo viability, 72 h; at 44.8 µM (top of the series) unless noted
Method in brief: as §2

NIH3T3 [2] = experiment: as above; settings: MCC and control cell lines, CellTiter-Glo viability, 72 h; at 44.8 µM (top of the series) unless noted
Method in brief: as §2

Measured: max response
Note: nearly all actives have a fitted effect of over 60% in size.

COc1cc2c(cc1OC)[C@@]13CCN4CC5=CCO[C@H]6CC(=O)N2[C@H]1[C@H]6[C@H]5C[C@H]43
inactive: KB-3-1 8.18% and 2.14% | NIH3T3 [1] 1.02%

C/C=C(\C)C(=O)OC1CC2C(CC=C3CC(OC4CC(OC)C(OC5CC(OC)C(OC6OC(C)C(OC7OC(CO)C(O)C(O)C7O)C(OC)C6O)C(C)O5)C(C)O4)CCC32C)C2(O)CCC(C(C)=O)C12C (configuration not stated)
inactive: KB-3-1 | NIH3T3 [1] -0.91% | CRL-7250 inactive [at 9.27 µM] | HACAT inactive [at 9.27 µM]

C=C[C@H]1CN2CC[C@H]1C[C@@H]2[C@@H](O)c1ccnc2ccccc12
inactive: KB-3-1 5.41% and -18.8% | NIH3T3 [1] -3.21%

CN[C@H]1[C@H](O)[C@H](O[C@@H]2[C@@H](O)[C@H](O[C@H]3O[C@H]([C@H](C)O)[C@@H](O)[C@H](O)[C@H]3N)[C@@H](N)C[C@H]2N)OC[C@@]1(C)O
inactive: KB-3-1 3.55% | NIH3T3 [1] 4.53% | CRL-7250 | HACAT

CCN1C[C@]2(COC)[C@H](O)C[C@H](OC)[C@]34[C@@H]5C[C@]6(O)[C@H](OC(=O)c7ccccc7)[C@@H]5[C@@](O)([C@H]([C@H](OC)[C@H]23)[C@@H]14)[C@@H](O)[C@@H]6OC
inactive: KB-3-1 2.1% | NIH3T3 [1] | CRL-7250 | HEK293T | NIH3T3 [2]

COC1CC(=O)C23C(=O)NC(CC(C)C)C2C(C)=C(C)C(OO)C3/C=C(\C)CCC(O)C1O (configuration not stated)
inactive: KB-3-1 | NIH3T3 [1] | CRL-7250 inactive [at 17.4 µM] | HACAT inactive [at 17.4 µM] | NIH3T3 [2] inactive [at 17.4 µM]
